Compounds with a hit are over-represented: about 3.3% of the library has one in this group of screens.
SARS PLpro yeast-1: blocks SARS-CoV papain-like protease in a yeast assay; S. cerevisiae expressing SARS-CoV PLpro, growth rescue; Potency, µM (doses to about 32.9 µM), inactives show at the top dose activity, positive = growth rescue, most hits filed as activators; 330,000 compounds, 0.19% hits; calls by dose curve; also: potency is read from the fitted curve at half-maximal effect; 0% is about no effect; nearly all actives have a fitted effect of over 55% in size
NS1 inh: blocks influenza NS1 protein function. Potency, µM (doses to about 46.1 µM), inactives show top-dose activity, positive = more growth. 270,000 compounds, 0.4% hits. AID 2326; calls by dose curve; also: potency is read from the fitted curve at half-maximal effect; actives are rising curves; nearly all actives have a fitted effect of over 50% in size
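OD600 was taken as the measure of yeast growth restored by compound in an NS1-expressing S. cerevisiae strain. Cells had been washed out of glucose medium and diluted 1:100 into galactose -URA medium, pH 6.0.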
Tb PYK inh: inhibitors of Trypanosoma brucei pyruvate kinase. Q57TT1. TbPYK enzyme, Kinase-Glo Plus ATP luminescence, 45 min. AID 624173. 410,000 compounds, 0.12% hits. Potency, µM (top dose mostly 76.8 µM), inactives show at the top dose activity, negative = inhibition, usual class: inhibitors; also: potency is read from the fitted curve at half-maximal effect; % is scaled to controls: 0 for no effect and ±100 for the full control effect; nearly all actives have a fitted effect of over 50% in size
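Readout: single end-point luminescence (Kinase-Glo Plus, 10 min). Reaction conditions were TbPYK/substrate plus 130 uM ADP, 45 min at RT, pH 7.2 TEA buffer. No-enzyme wells served as controls, and data were normalized before concentration-response fitting.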
RE007 growth inh: less growth of the S. pombe RE007 Vpr strain. S. pombe RE007 Vpr strain, BacTiter-Glo ATP luminescence, 24 h. Potency, µM (series often up to 92.2 µM), for the others: at the top dose activity change, negative = less growth, usual class: inhibitors. 360,000 compounds, 0.21% hits; active = well fitted falling curve with a large enough effect; inconclusive = small, poorly fitted or top-dose-only effect; inactive = no such curve, though single readings can be large or run the other way; also: potency is read from the fitted curve at half-maximal effect; % is scaled to controls: 0 for no effect and ±100 for the full control effect; nearly all actives have a fitted effect of over 50% in size
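Fission yeast strain RE007, carrying one chromosomally integrated HIV-1 vpr copy, was seeded at OD 0.01 in PMG+AL medium with 23 nL pinned compound. After 24 h at 30 °C and 99% humidity, viability was read by BacTiter-Glo luminescence.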
LmPK inhibitor: LmPK (Leishmania mexicana) enzyme inhibition; Potency, µM (doses to about 57.5 µM), inactives show at the highest dose activity change, negative = inhibition, actives largely listed as inhibitors; AID 1721; purified LmPK, Kinase-Glo ATP luminescence, 1 h; 290,000 compounds, 0.37% hits; also: potency is read from the fitted curve at half-maximal effect; % is scaled to controls: 0 for no effect and ±100 for the full control effect
Target sequence (Q27686 whole entry, looked up): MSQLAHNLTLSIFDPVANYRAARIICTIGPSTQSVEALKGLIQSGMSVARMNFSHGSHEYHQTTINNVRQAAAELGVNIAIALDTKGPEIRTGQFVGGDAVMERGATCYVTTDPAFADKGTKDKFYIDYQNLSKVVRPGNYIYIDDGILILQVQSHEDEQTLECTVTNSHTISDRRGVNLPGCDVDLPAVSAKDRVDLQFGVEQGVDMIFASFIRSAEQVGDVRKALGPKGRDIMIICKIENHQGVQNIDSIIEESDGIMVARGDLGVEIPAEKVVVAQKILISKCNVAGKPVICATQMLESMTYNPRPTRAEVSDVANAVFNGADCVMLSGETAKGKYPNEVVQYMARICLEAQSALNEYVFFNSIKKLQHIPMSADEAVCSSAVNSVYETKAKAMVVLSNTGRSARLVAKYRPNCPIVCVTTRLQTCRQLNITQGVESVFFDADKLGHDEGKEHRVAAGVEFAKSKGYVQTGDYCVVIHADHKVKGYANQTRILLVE
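Kinase-Glo luminescence read after 1 h RT reaction of 0.1 nM LmPK with 0.5 mM PEP and 0.1 mM ADP. Activity scaled between uninhibited and enzyme-free controls.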
Sm TGR inh: S. mansoni TGR enzyme inhibition; Q962Y6; purified TGR, DTNB reduction, TNB absorbance 405 nm; Potency, µM (titrated, usually from 114 µM), without a hit: top-dose activity change, negative = inhibition, hits mostly inhibitors; 360,000 compounds, 3% hits; also: potency is read from the fitted curve at half-maximal effect; % is scaled to controls: 0 for no effect and ±100 for the full control effect; nearly all actives have a fitted effect of over 60% in size
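Kinetic colorimetric format: TGR-catalysed, NADPH-driven DTNB reduction monitored via TNB absorbance. Enzyme dispensed at 20 nM; compound exposure 15 min at room temperature before reaction start.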
NS1 inh valid: influenza NS1 function inhibition validation; influenza NS1 function cell assay, 15-point titration; activity change, negative = inhibition, % at 32.9 µM; shares compounds with NS1 inh; 1,400 tested, under 10 active; calls by dose curve; also: 0% is about no effect
SARS PLpro yeast-2: Inhibits SARS-CoV PLP in yeast, hit validation. 1,000 compounds, 19% hits. yeast expressing SARS-CoV PLpro, growth phenotype rescue. calls only. shares compounds with SARS PLpro yeast-1. AID 652038; call rule not given here
* = called active by the depositor; i = inactive; ? = inconclusive; · = no result shown; + = active, no number. Unless noted, calls follow the shape of the dose curve; as a rule, active = well fitted curve in the direction sought with a large enough effect; inconclusive = small, poorly fitted or top-dose-only effect, or another doubt; inactive = no such curve, though single readings can be large; an effect the other way counts as inactive or inconclusive.

SMILES	SARS PLpro yeast-1	NS1 inh	Tb PYK inh	RE007 growth inh	LmPK inhibitor	Sm TGR inh	SARS PLpro yeast-2	others
Cc1ccc2onc(CC(=O)Nc3ccc(C(C)C)cc3)c2c1	·	·	7%	·	·	4%	·
COc1ccc(-c2[nH]c3ccccc3c2SCCNC(=O)c2cc3ccccc3oc2=O)cc1	7%	10µM*	-15%	11%	0%	-8%	·	NS1 inh valid=2
Cc1ccc2c(c1)CC1(CN2C)C(=O)NC(=O)N(C(C)C)C1=O (configuration not stated)	1%	-1%	2%	2%	2%	?	·
NNC(=O)/C(=N/Nc1ccccc1)S(=O)(=O)c1ccc(Cl)cc1	?	?	-6%	10%	5%	3%	i
CC(C)CNC(=S)NC(=O)c1ccccc1Cl	?	10%	-3%	-19%	-4%	-16%	i
O=C(Nc1ccc(NC(=O)c2ccco2)cc1)c1ccc2c(c1)OCO2	?	1%	6%	3%	-17%	-21%	+
CCOC(=O)C1=C(C)N(C)C(C)=C(C(=O)OCC)C1c1cccnc1	-7%	-14%	0%	18%	-2%	-11%	·
Cc1ccccc1OCC(=O)N(Cc1ccc(N(C)C)cc1)CC1CCCO1 (configuration not stated)	·	·	0%	·	·	0%	·
COc1ccc(-c2cn(CCC(=O)O)c(-c3ccc(Cl)nc3)n2)cc1	?	·	-8%	3%	·	-15%	i
CCNc1nc(OC)nc(Oc2ccc(=O)[nH]n2)n1	·	·	-4%	·	·	-4%	·
O=C(COC(=O)c1ccccc1NCCO)NNC(=O)c1cccs1	?	·	-8%	14%	·	1%	i
O=C(Nc1cc(-c2ccccc2)nn1C1CCCCC1)c1ccc(Cl)cc1	?	·	1%	5%	·	·	i
COc1ccc(OC(=O)c2ccncc2)cc1	?	?	-17%	-10%	-6%	7%	i	NS1 inh valid=-2
O=C(O)c1ccc(O)c2ncccc12	-3%	·	4%	·	·	-10%	·
Cc1cccc(C(=O)O/N=C(\N)c2ccccn2)c1	-9%	-35%	?	?	?	-1%	·
CC(C)COc1ccc(-c2nn(-c3ccccc3)cc2C(=O)Nc2nccs2)cc1	?	11µM*	0%	12%	2%	9%	+	NS1 inh valid=0
COc1ccc(Oc2coc3c(CN(C)C)c(O)ccc3c2=O)cc1	-8%	6%	-2%	-12%	-1%	-27%	·
c1ccc2c(c1)CCN(c1nc3cc4c(cc3s1)OCO4)C2	-15%	-31%	-19%	-11%	?	-7%	·
O=C(COC(=O)c1cnc(Cl)c(Cl)c1)Nc1ccc(S(=O)(=O)N2CCCC2)cc1	?	6%	-3%	2%	0%	-16%	i
c1ccc(CC2CNc3ccccc3CN2)cc1 (configuration not stated)	8%	0.89µM*	-9%	-20%	-2%	5%	·	NS1 inh valid=-26
Cn1c(-c2c(N)n(CCc3ccccc3)c3nc4ccccc4nc23)nc2ccccc21	-29%	-133%	-5%	?	8%	-22%	·
COc1ccc(CN2CCCCCC2)cc1	1%	-10%	21%	7%	4%	18%	·
COC(=O)N1C(=O)[C@](c2ccccc2)(C(C)C)N1C(=O)OC	-8%	-7%	-7%	-6%	-3%	0%	·
Cc1ccccc1S(=O)(=O)Cc1ccc(C(=O)NCCCN2CCN(C)CC2)o1	?	6%	-1%	9%	-1%	0%	i
O=C(CSc1nc(-c2ccccc2)c(-c2ccccc2)[nH]1)N1CCN(S(=O)(=O)c2ccccc2)CC1	9%	3.5µM*	-2%	-7%	0%	-20%	·	NS1 inh valid=12
SMILES	SARS PLpro yeast-1	NS1 inh	Tb PYK inh	RE007 growth inh	LmPK inhibitor	Sm TGR inh	SARS PLpro yeast-2	others
COC(=O)Cc1c[nH]c2cccc(OCC(O)CN(Cc3ccccc3)C(C)C)c12 (configuration not stated)	?	2%	2%	13%	2%	-13%	i
CN1OC2C(=O)N(c3ccccc3)C(=O)C2C1c1ccc(F)cc1 (configuration not stated)	?	?	-15%	-6%	2%	-2%	i	NS1 inh valid=12
CC(=O)c1cccc(NC(=O)Cn2nc(C(F)(F)F)c3c2CCC3)c1	·	·	1%	·	·	6%	·
Cc1ccc(C)c(N2CCN(C(=O)CCS(=O)(=O)c3cc(Br)cc4c3N(C(=O)C3CC3)CC4)CC2)c1	·	·	-5%	·	·	0%	·
CCOC(=O)COc1ccc(C)cc1C(=O)c1ccn2nc(-c3ccc(F)cc3)cc2n1	·	·	0%	·	·	-1%	·
COc1ccc(/C=N/NC(=O)CN(CCc2ccccc2)S(=O)(=O)c2ccc(NC(C)=O)cc2)cc1OC	3.5µM*	13%	0%	6%	0%	-5%	i
Cc1ccc(NC(=O)CN(C)S(=O)(=O)c2cccs2)cc1C	?	12%	-9%	-1%	9%	1%	i
Cc1cc(C)c2sc(NNC(=O)c3ccc(S(=O)(=O)N4CCc5ccccc5C4)cc3)nc2c1	7.9µM*	11µM*	0%	22%	-5%	-14%	+	NS1 inh valid=6
Cc1nnc(-c2cccc(Br)c2)c2cn(-c3cccc(Br)c3)nc12	1%	8.9µM*	-6%	-12%	6%	2%	·	NS1 inh valid=1
Cc1cc(SC#N)cc(C)c1NC(=O)CCl	·	-3%	-9%	18%	2%	14µM*	i
Cc1c(CNCc2ccc(OC(C)C)cc2)c(C(=O)O)c(C)n1Cc1ccc(Cl)cc1	·	·	-23%	·	·	-15%	·
CC(=O)c1cccc(Nc2cc(C)nc3nc(-c4ccccc4C)nn23)c1	·	·	-2%	·	·	-7%	·
O=C(N/N=C/c1c(O)n(CCC2=CCCCC2)c(=O)[nH]c1=O)c1ccccc1	10µM*	5%	-10%	7%	2%	-31%	i
CC1(C)CC(=O)C(C=NCCN2CCN(C(=S)Nc3ccccc3)CC2)=C(O)C1	?	-22%	-6%	10%	-6%	-29%	i
CCN(C(=O)CSc1nnc(-c2ccccc2)o1)c1c(N)n(Cc2ccccc2)c(=O)[nH]c1=O	?	·	-1%	14%	12%	8%	i

Bioassay records from PubChem BioAssay.
